Mtb UGM inh: inhibitors of M. tuberculosis UDP-galactopyranose mutase; P9WIQ1; inhibition, % at 10 µM; purified UGM, fluorescence polarization probe displacement; hit rate 0.06% among 320,000; in the data active = inhibition above about 10%, passing the limit was not always enough; inconclusive = no clear call, values can overlap the other calls
Target sequence (P9WIQ1 whole entry, looked up): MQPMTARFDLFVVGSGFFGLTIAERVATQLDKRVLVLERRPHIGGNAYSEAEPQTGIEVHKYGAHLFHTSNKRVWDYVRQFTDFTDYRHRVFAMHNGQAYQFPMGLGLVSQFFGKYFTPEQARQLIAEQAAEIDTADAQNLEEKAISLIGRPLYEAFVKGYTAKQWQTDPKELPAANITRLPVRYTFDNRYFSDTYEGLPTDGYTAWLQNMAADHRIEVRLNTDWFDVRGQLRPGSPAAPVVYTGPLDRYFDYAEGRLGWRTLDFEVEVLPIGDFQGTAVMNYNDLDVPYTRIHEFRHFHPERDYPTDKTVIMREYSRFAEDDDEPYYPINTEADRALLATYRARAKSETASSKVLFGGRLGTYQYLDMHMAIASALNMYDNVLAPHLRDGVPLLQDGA
Mtb betalactam: beta-lactam sensitization of Mtb H37Rv; M. tuberculosis H37Rv growth with meropenem, percent inhibition; inhibition, % at 25 µM; hit rate 0.27% among 330,000; call rule not given here;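 note: growth measured after seven days incubation then overnight dye step; 0% = bacteria only wells and 100% = bacteria with antibiotic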
Rv3671c inh: inhibitors of M. tuberculosis serine protease Rv3671c. inhibition, % at 5.96 µM. hit rate 0.048% among 320,000. P9WHR9; in the data active = inhibition above about 38%;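 note: extracellular domain of Rv3671c used as enzyme; 0% = enzyme with DMSO and 100% = no enzyme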
PfHsp40 yeast: compounds rescuing yeast from Plasmodium falciparum HSP40 toxicity | S. cerevisiae expressing PfHsp40, growth rescue, ATP luminescence | growth rescue, % at 12.5 µM | hit rate 0.68% among 340,000 | AID 504582; in the data active = growth rescue above about 28%, passing the limit was not always enough; inconclusive = no clear call, values can overlap the other calls;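 note: yeast W303a lacking pdr1 and pdr3 grown in galactose medium; growth measured after three days at 30 °C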
FadD28 binding: blocks FadD28 binding to the bisubstrate probe; fluorescence polarization; inhibition, % at 12.5 µM; hit rate 0.22% among 360,000; AID 588549; in the data active = inhibition above about 8.5%, passing the limit was not always enough; inconclusive = no clear call, values can overlap the other calls
Yp Topo-I inh: blocks Yersinia pestis topoisomerase I activity; Y. pestis Topo-I cleavage product accumulation, plate reader; activity, % at 10 µM; hit rate 0.064% among 360,000; AID 504884; in the data active = activity above about 50%, passing the limit was not always enough; inconclusive = no clear call, values can overlap the other calls
The depositor's hits bear a star; ? = inconclusive; . = no result given. Shown are actives, neighbours in structure and some others; about 0.98% of the full set was active somewhere.

SMILES	Mtb UGM inh	Mtb betalactam	Rv3671c inh	PfHsp40 yeast	FadD28 binding	Yp Topo-I inh
Oc1c(C(Nc2ccccn2)c2cccnc2)cc(Cl)c2cccnc12 (configuration not stated)	2	-2	16	318*	-5	5
Nc1nnc(CC(=O)N/N=C/c2cc([N+](=O)[O-])cc(Br)c2O)s1	-1	4	7	-1	37*	-13
CCCCNc1c(-c2ccc(-c3cccc(Cl)c3)cc2)nc2ccccn12	3	99	9	207*	-5	5
O=C(CSc1ccc2c(c1)OCCO2)Nc1ccccc1	.	.	.	.	-1	-1
CC1(C(=O)NS(C)(=O)=O)CCN1C(=O)Cc1ccc(-c2ccccc2)cc1 (configuration not stated)	.	.	.	.	-2	4
CCc1ccccc1N1C(=O)CC(N2CCc3ccccc32)C1=O (configuration not stated)	-3	-13	0	69*	2	-6
COc1ccc(Cc2c(-c3ccccc3)nc3c(C)cc(Br)cn23)c(C)c1	.	.	.	.	-3	.
CCN(CC)C(=O)c1cccc(-c2csc(C(C)(O)c3ccc(F)c(F)c3)n2)c1 (configuration not stated)	.	.	.	.	-4	-3
COc1ccc(NC(=O)Cc2ccc(-c3ccccc3)cc2)cn1	0	5	-1	86*	-2	1
Fc1ccc(Nc2nnc(C(F)(F)F)s2)cc1Cl	2	6	-7	149*	-3	-5
COc1cccc(/C=N/n2c(C)nc3ccccc32)c1OC	-1	94	-2	-1	-5	2
N#Cc1ccc(-c2nc3ccc(Br)cc3c(=O)n2O)cc1	6	83	12	7	-2	-9
CC12CN3CC(C)(CN(C1)C3c1ccccc1F)C2 (configuration not stated)	1	-9	3	61*	-1	-9
CN(C)CCN1CCN(C2CN(Cc3cn(Cc4ccccc4C(F)(F)F)nn3)S(=O)(=O)C2)CC1 (configuration not stated)	.	.	.	.	-2	.
O=C(O)C(Cc1ccccc1)n1c(=S)[nH]c2ccccc2c1=O (configuration not stated)	2	11	5	0	-1	-9
CC1CCN(c2ccc3c(c2)S(=O)(=O)c2cccc(C(=O)NCc4cccc(F)c4)c2C3=O)CC1	4	1	-34	0	-3	41
CCCCCCCCN1[C@@H](CC(C)=O)c2cc(C(F)(F)F)ccc2S1(=O)=O	0	-4	-4	3	-1	66*
OC[C@H]1O[C@H](c2nc(-c3nc(-c4cccc(-n5cccc5)c4)no3)cs2)C[C@@H]1O	.	.	.	.	-6	26
COc1ccc(/C=C2\SC(=S)N(NS(=O)(=O)c3ccccc3)C2=O)c(OC)c1	4	-2	.	0	2	6
Cc1ccc(N=c2oc3cc(O)ccc3cc2C(N)=O)cc1	2	6	-14	33*	3	-2
Cc1cccc(C)c1OCC(=O)NNC(=S)NC(=O)C1CC1	-1	62	-9	83*	-3	6
Cc1[nH]n(-c2ccccc2)c(=O)c1/C=N/NC(=O)c1cccc([N+](=O)[O-])c1	-2	.	19	?	0	3
COc1ccc(CN2CC(=O)N(c3ccc(Cl)cc3)C2=S)cc1OC	-1	2	-10	0	-1	-1
O=[N+]([O-])c1ccc(NN=C(c2ccccc2)c2ccccc2)nc1	.	.	.	55*	0	6
Cc1c(Cc2c(Cl)cccc2Cl)c(=O)ccn1C(C)c1ccccc1 (configuration not stated)	.	.	.	52*	-5	38
O=C(COc1ccc(-c2nnco2)cc1)NC1CCS(=O)(=O)C1 (configuration not stated)	1	6	-10	31*	-2	2
O=C(Cc1ccc(Br)cc1)N1CCOCC1	1	4	-3	36*	-2	-4
COc1ccc(C(c2c(O)ccc3ccccc23)N2CCOCC2)c(OC)c1 (configuration not stated)	-2	100	-16	410*	-3	1
CCOC(=O)N(C)c1c(CC)nc2c(OCc3ccc(Cl)cc3Cl)cccn12	.	.	.	.	-7	35
